From PubChem BioAssay
POLB inh: DNA polymerase beta (human) inhibition | Pol beta primer extension/strand displacement, fluorescence kinetic | 340,000 tested, 1.3% active | Potency, µM (top dose mostly 114 µM), inactives show top-dose activity change, negative = inhibition, usual class: inhibitors | AID 485314 | P06746; also: potency is read from the fitted curve at half-maximal effect; % is scaled to controls: 0 for no effect and ±100 for the full control effect
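Curves were derived by four-parameter Hill fits of normalized qHTS data. The kinetic fluorescent primer-extension read was taken at 0 and 10 min after 50 nM substrate, following a 15 min room-temperature preincubation of 10 nM enzyme with compounds.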
Pol kappa inh-1: blocks human DNA polymerase kappa activity; Potency, µM (series often up to 107 µM), inactives show at the highest dose activity, negative = inhibition, hits mostly inhibitors; Q9UBT6; purified Pol kappa, fluorescent DNA synthesis assay, 10 min; 400,000 tested, 0.53% active; also: potency is read from the fitted curve at half-maximal effect; % is scaled to controls: 0 for no effect and ±100 for the full control effect
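Here, compound and 10 nM enzyme are combined for 15 min at room temperature; adding 50 nM substrate (final) starts DNA synthesis, tracked by fluorescence at 0 and 10 min against buffer-only wells.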
Pol iota inh: DNA polymerase iota (human) inhibition. AID 588590. Pol iota fluorescent replication assay, 10 min. Potency, µM (series often up to 115 µM), for inactives: at the highest dose activity, negative = inhibition, most hits filed as inhibitors. 390,000 tested, 1% active. Q9UNA4; also: potency is read from the fitted curve at half-maximal effect
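Pol iota at 10 nM preincubated 15 min with compounds at room temperature; reaction started with fluorescent substrate, 50 nM final. Fluorescence read kinetically at 0 and 10 min; buffer-only wells as negative control.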
TDP1 block: TDP1 (human) enzyme inhibition. Q9NUW8. recombinant TDP1, AlphaScreen DNA substrate cleavage. Potency, µM (top dose mostly 130 µM), inactives show at the top dose activity change, negative = inhibition, actives largely listed as inhibitors. 350,000 tested, 0.28% active; also: potency is read from the fitted curve at half-maximal effect; % is scaled to controls: 0 for no effect and ±100 for the full control effect; nearly all actives have a fitted effect of over 40% in size
Target sequence (Q9NUW8 whole entry, looked up): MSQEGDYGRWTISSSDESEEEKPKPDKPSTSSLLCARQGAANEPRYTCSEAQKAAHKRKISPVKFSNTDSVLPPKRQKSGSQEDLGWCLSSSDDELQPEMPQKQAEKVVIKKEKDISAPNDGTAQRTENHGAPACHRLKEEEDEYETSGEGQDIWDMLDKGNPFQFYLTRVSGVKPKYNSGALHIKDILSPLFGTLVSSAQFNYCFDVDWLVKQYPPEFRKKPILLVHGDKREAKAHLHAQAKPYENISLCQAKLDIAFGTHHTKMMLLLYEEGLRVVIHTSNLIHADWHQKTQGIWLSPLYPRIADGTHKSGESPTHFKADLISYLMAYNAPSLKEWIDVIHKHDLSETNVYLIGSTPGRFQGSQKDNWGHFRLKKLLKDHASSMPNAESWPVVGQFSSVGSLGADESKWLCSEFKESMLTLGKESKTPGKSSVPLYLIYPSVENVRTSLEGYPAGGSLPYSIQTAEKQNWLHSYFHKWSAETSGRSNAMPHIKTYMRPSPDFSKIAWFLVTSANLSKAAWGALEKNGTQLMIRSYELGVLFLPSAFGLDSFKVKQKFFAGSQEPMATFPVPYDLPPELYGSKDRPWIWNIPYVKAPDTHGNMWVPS
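Signal: AlphaScreen proximity between streptavidin donor and anti-FITC acceptor beads on intact substrate. Reaction: Tdp1 1 nM, substrate 15 nM final, 5 min RT after 15 min compound preincubation.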
Pol eta inh-1: blocks human DNA polymerase eta activity; recombinant Pol eta, fluorescent DNA replication assay; Potency, µM (titrated, usually from 114 µM), without a hit: at the highest dose activity change, negative = inhibition, most hits filed as inhibitors; 390,000 tested, 1.2% active; also: potency is read from the fitted curve at half-maximal effect; % is scaled to controls: 0 for no effect and ±100 for the full control effect
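Pol eta at 10 nM preincubated with compounds 15 min at room temperature; reaction started with fluorescent substrate (50 nM final) and read kinetically at 0 and 10 min.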
FEN1 inh: blocks human flap endonuclease 1; Recombinant FEN1 flap cleavage, fluorescence, 15 min; 390,000 tested, 0.35% active; AID 588795; Potency, µM (top dose mostly 114 µM), for inactives: at the top dose activity change, negative = inhibition, hits mostly inhibitors; P39748; also: potency is read from the fitted curve at half-maximal effect; % is scaled to controls: 0 for no effect and ±100 for the full control effect; nearly all actives have a fitted effect of over 65% in size
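With each library titrated from low to high concentration, compounds met 10 nM FEN1 for 15 min at room temperature before 50 nM substrate was added; readings at 0 and 15 min fed four-parameter Hill curve fits.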
GALK confirm: confirmation of human galactokinase (GALK) inhibitors | 150 tested, 70% active | Potency, µM (series often up to 115 µM), inactives show top-dose activity, negative = inhibition, actives largely listed as inhibitors | shares compounds with Pol eta inh-1 | AID 2015 | purified GALK, Kinase-Glo ATP depletion luminescence
Redox cycling: redox cycling activity in phenol red-HRP assay | Phenol red-HRP H2O2 redox cycling, absorbance 600 nm | 150 tested, 40% active | AID 2035 | shares compounds with Pol eta inh-1 | Potency, µM (doses to about 115 µM), inactives show at the highest dose activity change, negative = H2O2 signal, usual class: inhibitors
HEK293 viability: counter-screen for GALK inhibitors: HEK293 cell cytotoxicity. shares compounds with Pol eta inh-1. HEK-293 viability, ATP luminescence (CellTiter-Glo), 24/48 h. Potency, µM (top dose mostly 46.1 µM), without a hit: at the top dose activity change, negative = cytotoxicity, usual class: inhibitors. 170 tested, 10% active; also: potency is read from the fitted curve at half-maximal effect; % is scaled to controls: 0 for no effect and ±100 for the full control effect
Pol kappa inh-2: Pol kappa (human) inhibition, cherry-pick confirmation; purified Pol-kappa, fluorescent strand-displacement substrate; 920 tested, 76% active; shares compounds with Pol eta inh-1; Potency, µM, actives largely listed as inhibitors; also: potency is read from the fitted curve at half-maximal effect
Pol eta inh-2: confirmation of human DNA polymerase eta inhibitors; AID 720502; Pol eta primer extension, TAMRA/BHQ fluorescence, 10 min; 2,600 tested, 64% active; shares compounds with Pol eta inh-1; Potency, µM, most hits filed as inhibitors; also: potency is read from the fitted curve at half-maximal effect
* marks the source's active call; other numbers are inactive results; ? = inconclusive; / = no result given; [ ] = remark or other dose. Rows were chosen to be rich in hits. Some 2.4% of all compounds tested hit in one or more screens of this group. Calls follow the shape of the dose curve; as a rule, active = well fitted curve in the direction sought with a large enough effect; inconclusive = small, poorly fitted or top-dose-only effect, or another doubt; inactive = no such curve, though single readings can be large; an effect the other way counts as inactive or inconclusive.

SMILES	POLB inh	Pol kappa inh-1	Pol iota inh	TDP1 block	Pol eta inh-1	FEN1 inh	Pol eta inh-2	others
Cc1c(C#N)c(O)[nH]c(=O)c1N=Nc1ccc(S(N)(=O)=O)cc1	7.2%	-41.3%	?	/	25.1µM*	-26.2%	84.9*	Pol kappa inh-2=?
COc1ccc(-c2cc(=O)oc3cc(OC(C)C(=O)NC(Cc4c[nH]c5ccc(O)cc45)C(=O)O)ccc23)cc1 (stereo not given)	4.9%	-12.2%	-10.0%	/	2.9%	-3.4%	/
COc1ccc(C2c3c(N)nc(Cc4ccccc4)nc3Oc3ccc4ccccc4c32)cc1OC (stereo not given)	/	/	/	1.7%	/	/	/
COc1cc(/C=C2/CCCC(C(=O)C(F)(F)F)=C2O)ccc1O	-0.2%	-14.2%	62.9%	/	-18.1%	-0.8%	/
O=C1OC(c2ccc(Br)cc2)=N/C1=C\c1ccco1	44.6%	-1.9%	35.1%	-5.1%	-14.2%	-1.2%	/
Cc1ccccc1-c1n[nH]c(=S)n1/N=C/C=C/c1ccco1	-70.6%	17.8µM*	7.94µM*	/	22.4µM*	15.8µM*	75.7*
COc1ccc(OCCCC(=O)OCC(=O)Nc2ncc(Cl)cc2Cl)cc1	/	-30.6%	?	/	39.8µM*	-16.2%	84.9*	Pol kappa inh-2=?
COc1ccccc1NC(=O)c1cc2cc3ccc(OC)c(Cl)c3nc2s1	2.82µM*	-8.5%[60.1 µM]	-27.0%	?	?	?	?	Pol kappa inh-2=21.2*
Cc1cc(NS(=O)(=O)c2ccc(NC(=O)/C=C/c3ccc(C)o3)cc2)nc(C)n1	9.4%	-32.7%	-66.7%	-13.5%	44.7µM*	?	75.7*
Cc1cccc(C)c1NC(=O)Cn1cc(S(=O)(=O)Cc2ccc(F)cc2)c2ccccc21	28.2µM*	?	?	-11.2%	?	-20.9%	?	Pol kappa inh-2=?
COc1cc(/C=C(\C#N)c2nc3ccc(C)cc3[nH]2)c([N+](=O)[O-])cc1OC	?	-11.9%	-5.4%	8.6%	?	-8.0%	/
CCOc1cc2c(cc1OCC)C(CC(=O)O)N(C(=O)Nc1ccc(Br)c(C)c1)CC2 (stereo not given)	?	-7.6%[60.1 µM]	-2.9%	1.2%	1.8%	3.0%	/
COc1cc(/C=C2/C(=N)N3C(c4ccccc4)=CSC3=NC2=O)ccc1OCC(=O)O	-22.0%	-26.6%	-30.4%	6.5%	20µM*	?	?
Cn1c2ccccc2c(=O)n2c(=O)c3ccccc3cc12	11.0%	/	/	-1.0%	/	/	/	GALK confirm=10.6µM*;Redox cycling=9.43µM*;HEK293 viability=0.4%
CC(=O)N(CCC(c1ccccc1)c1ccco1)Cc1cccs1 (stereo not given)	?	-4.6%	-12.2%	-4.0%	-5.7%	2.7%	/
CCCCn1c(=O)c2oc3ccccc3c2n(Cc2cccc(C)c2)c1=O	-1.3%	-7.1%	-14.9%	-5.1%	-26.0%	6.2%	/
COc1ccc(C2Nc3ccccc3C(=O)N2CCc2ccccc2)cc1COc1ccc(NC(C)=O)cc1 (stereo not given)	/	/	/	0.5%	/	/	/
O=S(=O)(Nc1nc2n(n1)C(c1ccccc1)C=C(c1ccc(Cl)cc1)N2)c1ccccc1 (stereo not given)	22.4%	-0.2%	-19.2%	/	89.1µM*	8.7%	?	Pol kappa inh-2=67*
CC(=O)Nc1ccc(S(=O)(=O)Nc2nc3n(n2)C(c2ccccc2)C=C(c2ccc(Cl)cc2)N3)cc1 (stereo not given)	-1.0%	3.0%[60.1 µM]	-15.4%	4.7%	?	8.5%	?
COc1ccc(C2Oc3ccccc3C(=O)N2Cc2ccccc2)cc1COc1ccc(NC(C)=O)cc1 (stereo not given)	/	/	/	0.9%	/	/	/
CCc1ccc(-n2c(=O)c3sc4ccccc4c3n(CC(=O)N(CC)Cc3ccccc3)c2=O)cc1	87.4%	7.1%	20.4%	3.8%	-12.2%	9.0%	/
N#C/C(=C\c1ccc(Sc2nc3ccccc3[nH]2)o1)c1ccccc1	-1.3%	-5.6%	-0.8%	7.0%	?	-10.5%	/
N=C1S/C(=C\c2ccc(-c3cccc(Cl)c3)o2)C(=O)N1c1nccs1	8.91µM*	-42.9%	?	6.5%	10µM*	?	?	Pol kappa inh-2=23.8*
CCCc1cc(=O)[nH]c2nnc(SCC(=O)Nc3nccs3)n12	/	0.0%	-26.1%	/	-4.8%	13.8%	/
O=C(COc1ccccc1C(=O)Nc1ccccc1)Nc1ccc(Br)cc1	/	-0.6%	-21.1%	/	/	-11.5%	/
SMILES	POLB inh	Pol kappa inh-1	Pol iota inh	TDP1 block	Pol eta inh-1	FEN1 inh	Pol eta inh-2	others
CSc1ccc(/C=C2\C(=N)N3N=C(CC(=O)N4CCCCC4)SC3=NC2=O)cc1	?	89.1µM*	?	3.0%	44.7µM*	-19.1%	/	Pol kappa inh-2=67*
O=C1/C(=C/C=C/c2ccco2)SC(=S)N1c1ccc(O)cc1	3.16µM*	7.94µM*	?	/	3.55µM*	14.1µM*	60.1*
O=C(O)CN1C(=O)/C(=C\c2cc(Br)ccc2OCc2ccccc2F)SC1=S	?	-14.0%	-24.7%	/	?	?	?
COc1ccc2cc3cc(C(=O)N4CCN(c5ccc(C(C)=O)cc5)CC4)sc3nc2c1Cl	-4.8%	-3.9%[60.1 µM]	14.1%	5.3%	0.3%	-2.5%	/
CO/N=C(/C(=O)N[C@@H]1C(=O)N2C(C(=O)O)=C(C[n+]3ccc(N)n3CCO)CS[C@H]12)c1csc(N)n1	/	4.2%[19.4 µM]	/	/	/	/	/
COc1ccc(C(=O)c2nccc3cc(OC)c(OC)cc23)cc1OC	/	-16.4%	?	0.2%	?	-16.4%	/
Cc1ccc(-n2nc3ccc(NC(=O)/C=C/c4ccco4)cc3n2)cc1	31.6µM*	?	25.1µM*	/	?	1.4%	?
